Data from the supplement of paper PMC4466140.

How the values were obtained:
Assay in all cases: SPOT peptide array binding signal intensity (averaged, normalized) (arbitrary units (background-subtracted, floor 0; scale differs between SH3 domains)); higher = stronger binding of the SH3 domain to the peptide
AgAbp1 = target: AgAbp1
Outline: (§1)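 GST-fused SH3 domains, from four yeast species, were produced in E. coli BL21(DE3) and captured on glutathione Sepharose. Membranes of cellulose carrying synthetic 15-mer peptides, in which cysteines had been replaced by serines, were exposed to each domain at 10 μg/ml overnight at 4°C in TBS-based blocking buffer. After anti-GST antibody, an HRP anti-mouse secondary and luminol, spots were imaged and quantified using Genespotter. Binding signal is normalized and background-subtracted spot intensity, averaged over replicates, in arbitrary units that differ between domains.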

AgBbc1 = target: AgBbc1
Outline: as §1

AgBem1-D1 = target: AgBem1-D1
Outline: as §1

AgBzz1-D1 = target: AgBzz1-D1
Outline: as §1

AgBzz1-D2 = target: AgBzz1-D2
Outline: as §1

AgCyk3 = target: AgCyk3
Outline: as §1

AgFus1 = target: AgFus1
Outline: as §1

AgHof1 = target: AgHof1
Outline: as §1

AgHse1 = target: AgHse1
Outline: as §1

AgLsb1 = target: AgLsb1
Outline: as §1

AgLsb4 = target: AgLsb4
Outline: as §1

AgMyo5 = target: AgMyo5
Outline: as §1

AgNbp2 = target: AgNbp2
Outline: as §1

AgRvs167 = target: AgRvs167
Outline: as §1

AgSho1 = target: AgSho1
Outline: as §1

AgSla1-D1-D2 = target: AgSla1-D1-D2
Outline: as §1

AgSla1-D3 = target: AgSla1-D3
Outline: as §1

CaAbp1-D1 = target: CaAbp1-D1
Outline: as §1

CaAbp1-D2 = target: CaAbp1-D2
Outline: as §1

CaBbc1 = target: CaBbc1
Outline: as §1

CaBem1-D1 = target: CaBem1-D1
Outline: as §1

CaBzz1-D1 = target: CaBzz1-D1
Outline: as §1

CaBzz1-D2 = target: CaBzz1-D2
Outline: as §1

CaCyk3 = target: CaCyk3
Outline: as §1

CaFus1 = target: CaFus1
Outline: as §1

CaHof1 = target: CaHof1
Outline: as §1

CaHse1 = target: CaHse1
Outline: as §1

CaLsb1 = target: CaLsb1
Outline: as §1

CaLsb4 = target: CaLsb4
Outline: as §1

CaMyo5 = target: CaMyo5
Outline: as §1

NFKRLLPRDPSEKSS
SPOT peptide array binding signal intensity (AgAbp1): 1 | SPOT peptide array binding signal intensity (AgBbc1): 0.75 | SPOT peptide array binding signal intensity (AgBem1-D1): 105 | SPOT peptide array binding signal intensity (AgBzz1-D1): 6 | SPOT peptide array binding signal intensity (AgBzz1-D2): 35 | SPOT peptide array binding signal intensity (AgCyk3): 0.5 | SPOT peptide array binding signal intensity (AgFus1): 311 | SPOT peptide array binding signal intensity (AgHof1): 32 | SPOT peptide array binding signal intensity (AgHse1): 2610 | SPOT peptide array binding signal intensity (AgLsb1): 2.5 | SPOT peptide array binding signal intensity (AgLsb4): 50 | SPOT peptide array binding signal intensity (AgMyo5): 1 | SPOT peptide array binding signal intensity (AgNbp2): ≤ 0 | SPOT peptide array binding signal intensity (AgRvs167): 2 | SPOT peptide array binding signal intensity (AgSho1): 99.5 | SPOT peptide array binding signal intensity (AgSla1-D1-D2): 15.5 | SPOT peptide array binding signal intensity (AgSla1-D3): 5.5 | SPOT peptide array binding signal intensity (CaAbp1-D1): 126 | SPOT peptide array binding signal intensity (CaAbp1-D2): 30 | SPOT peptide array binding signal intensity (CaBbc1): ≤ 0 | SPOT peptide array binding signal intensity (CaBem1-D1): ≤ 0 | SPOT peptide array binding signal intensity (CaBzz1-D1): ≤ 0 | SPOT peptide array binding signal intensity (CaBzz1-D2): 17.8 | SPOT peptide array binding signal intensity (CaCyk3): ≤ 0 | SPOT peptide array binding signal intensity (CaFus1): 970 | SPOT peptide array binding signal intensity (CaHof1): 0.5 | SPOT peptide array binding signal intensity (CaHse1): 81 | SPOT peptide array binding signal intensity (CaLsb1): 0.5 | SPOT peptide array binding signal intensity (CaLsb4): ≤ 0 | SPOT peptide array binding signal intensity (CaMyo5): 7
